Assay outcomes from PubChem.
aSyn 5UTR act – Activators via SNCA 5'UTR binding, MLPCN. alpha-synuclein 5'UTR reporter, activators screen. 7.1% of 300,000 active. activity score, % (tested at 7.5 µM), hits read low. AID 1814; in the data active = activity score below about -60%
Starred values were filed as active, the others as inactive. The list is a sample of the results.

Results for O=c1cc(CNc2cc(C(F)(F)F)cc(C(F)(F)F)c2)nc2sccn12 ?
aSyn 5UTR act: 65

Results for Cc1ccc(C(=O)Nc2ccc3c(c2)nc2n3CCSC2)cc1 ?
aSyn 5UTR act: -67*

What do the screens show for `Clc1cccc2sc(N3CCOCC3)nc12`?
aSyn 5UTR act: -64*

How did NC(=O)C1CCN(c2ncnc3c(-c4ccccc4)nsc23)CC1 do in these assays?
aSyn 5UTR act: -112*

How did O=[N+]([O-])c1ccc(C23CC4CC(CC(O)(C4)C2)C3)cc1 do in these assays?
aSyn 5UTR act: -87*

What do the screens show for `O=C(NCCN1CCOCC1)c1cc(-c2ccccc2)on1`?
aSyn 5UTR act: -130*

What do the screens show for `COc1ccccc1/C=N\Nc1ccccc1[N+](=O)[O-]`?
aSyn 5UTR act: -91*

How did CC1(C)Cc2nc3oc4c(=S)nc[nH]c4c3cc2CO1 do in these assays?
aSyn 5UTR act: -64*

What do the screens show for `CCCCNC(=S)Nc1ccc(SC(F)F)cc1`?
aSyn 5UTR act: -164*

Results for Cc1ccc(NC(=O)NC2=NN(c3ccccc3)C(=O)/C2=C2/CCCN2C)cc1 ?
aSyn 5UTR act: -63*

How did CN(C)c1ccc(C(=O)N/N=C/c2ccccn2)cc1 do in these assays?
aSyn 5UTR act: -85*

Results for COc1cc(C(=O)OCC#N)ccc1OCc1c(C)noc1C ?
aSyn 5UTR act: -66*

What do the screens show for `O=C(Oc1ccccc1C(=O)Nc1ccccc1)c1ccc(Br)c([N+](=O)[O-])c1`?
aSyn 5UTR act: -121*

How did CC(C)C1N=C(c2ccc3c(c2)OCO3)CC(c2ccccc2O)N1 (stereo not given) do in these assays?
aSyn 5UTR act: -300*

What do the screens show for `COc1ccc(C(=O)CC(=O)C(=O)Nc2ccc(C)c(C)c2)cc1`?
aSyn 5UTR act: -63*

What do the screens show for `CN(C)/C=C(\C#N)C(=O)Nc1ccc(F)cc1`?
aSyn 5UTR act: -96*

How did Cc1ccc(C(=O)N/N=C/c2ccc(-c3cccc(C(F)(F)F)c3)o2)cn1 do in these assays?
aSyn 5UTR act: 65

What do the screens show for `Cc1ccc(C(=O)CSc2nccn2-c2ccccc2)cc1`?
aSyn 5UTR act: -95*

How did Cc1ccc2[nH]c(C(=O)N3CCCCC3)cc2c1 do in these assays?
aSyn 5UTR act: -98*

Results for NS(=O)(=O)c1ccc(O)c(NC(=O)c2ccc([N+](=O)[O-])o2)c1 ?
aSyn 5UTR act: -62*

How did CNc1nc(C)nc(-c2ccccc2O)n1 do in these assays?
aSyn 5UTR act: -75*

What do the screens show for `Cc1[nH]c2ccccc2c1C(=O)CSc1ccccn1`?
aSyn 5UTR act: -68*

How did O=C(/C=C/c1ccco1)NC(=S)Nc1nc(-c2ccc(Cl)cc2)cs1 do in these assays?
aSyn 5UTR act: -76*

Results for O=C(O)/C=C/C(=O)c1ccc2c(c1)CCc1ccccc1-2 ?
aSyn 5UTR act: -111*

What do the screens show for `Cc1cc(N)c(-n2cc3c(=O)n(C)c(=O)n(C)c3c2)cc1C`?
aSyn 5UTR act: -134*

What do the screens show for `CCCCC(=O)NC(c1ccccc1Cl)c1ccc2cccnc2c1O` (stereo not given)?
aSyn 5UTR act: 83

What do the screens show for `CCCOc1ccc(C(=O)NC(=S)Nc2nc3ccccc3s2)cc1`?
aSyn 5UTR act: -247*

How did Cc1cc(C)c2nc(NNC(=O)c3ccc(S(=O)(=O)N4CCc5ccccc5C4)cc3)sc2c1 do in these assays?
aSyn 5UTR act: 75

Results for O=C(Nc1cc2c(cc1Cl)OCCCO2)c1ccco1 ?
aSyn 5UTR act: -144*

How did CCOC(=O)c1c(C)nc(-c2ccccc2)nc1NC(=O)CC do in these assays?
aSyn 5UTR act: -87*

What do the screens show for `Cc1cccc(/C(N)=N/OC(=O)c2ccc3c(c2)OCO3)c1`?
aSyn 5UTR act: -116*

Results for Cc1cc(=O)[nH]c(N/N=C/c2cc(C)n(-c3ccccc3)c2C)n1 ?
aSyn 5UTR act: -63*

What do the screens show for `COc1cc(C)ccc1OCc1cc(C(=O)N(Cc2c(C)nn(C)c2C)C2CC2)no1`?
aSyn 5UTR act: -81*

What do the screens show for `CC(C)CC(NC(=O)c1ccc(Cl)cc1)C(=O)OCC(=O)c1ccc2c(c1)NC(=O)CO2` (stereo not given)?
aSyn 5UTR act: 96

How did CCN(CC)CCN1C(=O)c2oc3ccccc3c(=O)c2C1c1ccc(F)cc1 (stereo not given) do in these assays?
aSyn 5UTR act: -70*

How did COc1ccc(C(=O)Nc2nnc(C(F)(F)F)s2)cc1 do in these assays?
aSyn 5UTR act: -144*

What do the screens show for `Cc1ccc(NC(=O)c2ccnc(C(C)(C)C)c2)cc1`?
aSyn 5UTR act: -127*

How did O=C(NC1=NCCS1)Nc1ccccc1 do in these assays?
aSyn 5UTR act: -121*

How did O=C(NCC1CCCO1)c1cc(-c2ccccc2F)no1 (stereo not given) do in these assays?
aSyn 5UTR act: -204*

Results for Oc1ccccc1C1=Nc2ncnn2C(c2ccccc2)C1 (stereo not given) ?
aSyn 5UTR act: -68*

How did NN/C(=C\[N+](=O)[O-])Nc1ccccc1 do in these assays?
aSyn 5UTR act: -70*

How did Cc1ccc(NC(=O)c2scc3c2CCCC3)cc1 do in these assays?
aSyn 5UTR act: -90*

Results for Cc1ccc(-c2cc3c(nn2)-c2ccccc2C3=O)cc1 ?
aSyn 5UTR act: 86
